Results taken from PMC7862700, “An all-to-all approach to the identification of sequence-specific readers for epigenetic DNA modifications on cytosine”.

Key:
Assay in all cases: DAPPL (digital affinity profiling via proximity ligation, sequencing); 10 mM Tris-HCl pH 7.5, 50 mM NaCl, 1 mM DTT, 4% glycerol, room temperature, 30 min; GST-TFs on glutathione beads, 16-mer random dsDNA library, 0.1% formaldehyde crosslink after washing; high values mean tight binding
[1] = molecular target: T1, FLI1 (Homo sapiens, UniProt Q01543 1-452); settings: protein: recombinant; tags: N-terminal GST; dsDNA, one strand shown
T1 sequence: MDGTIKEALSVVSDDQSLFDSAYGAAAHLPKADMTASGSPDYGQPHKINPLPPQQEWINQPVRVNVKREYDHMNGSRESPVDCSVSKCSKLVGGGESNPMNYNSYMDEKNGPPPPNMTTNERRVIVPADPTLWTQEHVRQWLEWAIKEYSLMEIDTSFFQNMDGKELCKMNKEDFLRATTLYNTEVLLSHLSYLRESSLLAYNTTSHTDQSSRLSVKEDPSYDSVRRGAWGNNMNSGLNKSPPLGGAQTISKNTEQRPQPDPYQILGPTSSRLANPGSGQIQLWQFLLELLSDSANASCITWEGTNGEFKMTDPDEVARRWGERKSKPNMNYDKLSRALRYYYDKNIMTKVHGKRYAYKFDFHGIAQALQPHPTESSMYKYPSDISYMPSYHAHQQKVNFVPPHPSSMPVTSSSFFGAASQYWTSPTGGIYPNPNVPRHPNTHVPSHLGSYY
Summary of the method: (§1)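 In yeast, human transcription factors were expressed with a GST fusion, then pulled down on glutathione beads and given DNA barcodes. Pooled with a tag-only sample, they were exposed to 200 nmole of a 16-mer random double-stranded DNA library (Tris/NaCl/DTT/glycerol buffer, room temperature, 30 min), washed, crosslinked with 0.1% formaldehyde, proximity-ligated using BsaI/T4 ligase for 1 h at 37 °C, PCR-amplified and read on an Illumina NextSeq500. Each hexamer's frequency of reads for a factor, divided by the matching frequency for the tag-only sample, gives the binding signal.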

[2] = molecular target: T2, ELK1 (Homo sapiens, UniProt P19419 1-428); settings: protein: recombinant; tags: N-terminal GST; dsDNA, one strand shown
T2 sequence: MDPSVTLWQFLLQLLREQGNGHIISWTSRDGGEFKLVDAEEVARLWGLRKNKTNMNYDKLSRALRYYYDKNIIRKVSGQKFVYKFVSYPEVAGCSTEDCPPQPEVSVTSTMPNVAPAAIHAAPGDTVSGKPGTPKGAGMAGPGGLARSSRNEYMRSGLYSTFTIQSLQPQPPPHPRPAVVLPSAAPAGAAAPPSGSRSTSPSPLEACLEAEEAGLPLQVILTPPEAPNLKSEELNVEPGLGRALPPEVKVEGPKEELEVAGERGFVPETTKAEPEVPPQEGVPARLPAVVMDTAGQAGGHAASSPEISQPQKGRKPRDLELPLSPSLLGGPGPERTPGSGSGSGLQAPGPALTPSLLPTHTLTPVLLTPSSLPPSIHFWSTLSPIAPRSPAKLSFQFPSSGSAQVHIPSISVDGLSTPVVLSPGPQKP
Summary of the method: as §1

[3] = molecular target: T3, GABPA (Homo sapiens, UniProt Q06546 1-454); settings: protein: recombinant; tags: N-terminal GST; dsDNA, one strand shown
T3 sequence: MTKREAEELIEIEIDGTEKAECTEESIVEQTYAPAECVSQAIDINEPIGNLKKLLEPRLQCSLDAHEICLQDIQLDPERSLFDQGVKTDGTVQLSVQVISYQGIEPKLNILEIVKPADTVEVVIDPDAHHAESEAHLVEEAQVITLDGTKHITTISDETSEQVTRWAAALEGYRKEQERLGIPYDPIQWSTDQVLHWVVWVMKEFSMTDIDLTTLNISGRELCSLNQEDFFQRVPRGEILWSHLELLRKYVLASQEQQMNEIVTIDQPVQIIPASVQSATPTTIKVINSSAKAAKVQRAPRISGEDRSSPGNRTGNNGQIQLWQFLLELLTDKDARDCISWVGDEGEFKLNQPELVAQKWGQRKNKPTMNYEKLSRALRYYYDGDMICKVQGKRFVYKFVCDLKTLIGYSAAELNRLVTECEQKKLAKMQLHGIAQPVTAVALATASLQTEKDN
Summary of the method: as §1

[4] = molecular target: T4, ERG (Homo sapiens, UniProt P11308 1-479); settings: protein: recombinant; tags: N-terminal GST; dsDNA, one strand shown
T4 sequence: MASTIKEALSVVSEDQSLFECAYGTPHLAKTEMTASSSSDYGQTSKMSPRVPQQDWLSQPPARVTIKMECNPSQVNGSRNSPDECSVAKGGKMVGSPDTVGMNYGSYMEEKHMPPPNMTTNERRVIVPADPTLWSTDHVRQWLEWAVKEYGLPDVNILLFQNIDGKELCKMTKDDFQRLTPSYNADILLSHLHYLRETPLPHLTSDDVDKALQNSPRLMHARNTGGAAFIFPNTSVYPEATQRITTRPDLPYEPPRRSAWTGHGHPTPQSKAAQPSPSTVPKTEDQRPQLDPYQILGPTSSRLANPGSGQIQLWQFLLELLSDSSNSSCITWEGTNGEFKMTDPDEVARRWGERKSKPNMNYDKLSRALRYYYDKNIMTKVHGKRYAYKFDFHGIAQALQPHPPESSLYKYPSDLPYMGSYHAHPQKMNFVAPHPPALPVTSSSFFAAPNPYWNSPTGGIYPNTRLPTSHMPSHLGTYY
Summary of the method: as §1

[5] = molecular target: ELF1 (Homo sapiens, UniProt P32519 1-619); settings: protein: recombinant; tags: N-terminal GST; dsDNA, one strand shown
Chain of ELF1 (P32519 whole entry): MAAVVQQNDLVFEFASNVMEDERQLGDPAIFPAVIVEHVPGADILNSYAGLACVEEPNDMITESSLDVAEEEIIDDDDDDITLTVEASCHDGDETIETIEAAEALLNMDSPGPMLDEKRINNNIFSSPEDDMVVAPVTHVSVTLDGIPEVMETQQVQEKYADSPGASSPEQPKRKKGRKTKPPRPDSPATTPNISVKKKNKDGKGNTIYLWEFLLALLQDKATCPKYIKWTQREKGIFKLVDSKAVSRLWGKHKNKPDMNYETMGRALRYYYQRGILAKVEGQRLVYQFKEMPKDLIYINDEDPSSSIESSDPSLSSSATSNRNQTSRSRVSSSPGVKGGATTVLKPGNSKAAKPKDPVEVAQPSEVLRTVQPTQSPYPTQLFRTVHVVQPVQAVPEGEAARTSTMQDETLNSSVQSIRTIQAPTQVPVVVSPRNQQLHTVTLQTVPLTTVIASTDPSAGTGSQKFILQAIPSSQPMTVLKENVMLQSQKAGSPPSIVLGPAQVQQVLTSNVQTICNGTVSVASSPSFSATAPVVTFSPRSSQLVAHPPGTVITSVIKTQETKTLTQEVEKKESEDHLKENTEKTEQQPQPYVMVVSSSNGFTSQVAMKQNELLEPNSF
Summary of the method: as §1

[6] = molecular target: T5, EHF (Homo sapiens, UniProt Q9NZC4 1-300); settings: protein: recombinant; tags: N-terminal GST; dsDNA, one strand shown
T5 sequence: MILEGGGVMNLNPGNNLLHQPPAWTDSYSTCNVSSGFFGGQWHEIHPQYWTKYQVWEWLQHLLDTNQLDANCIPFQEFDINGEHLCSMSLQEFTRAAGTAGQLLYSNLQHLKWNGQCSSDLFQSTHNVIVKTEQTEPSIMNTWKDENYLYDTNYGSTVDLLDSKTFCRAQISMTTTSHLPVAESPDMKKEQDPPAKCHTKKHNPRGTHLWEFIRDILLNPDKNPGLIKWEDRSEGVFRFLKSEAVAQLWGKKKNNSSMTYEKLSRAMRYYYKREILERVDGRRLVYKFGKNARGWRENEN
Summary of the method: as §1

[7] = molecular target: SPI1 (Homo sapiens, UniProt P17947 1-270); settings: protein: recombinant; tags: N-terminal GST; dsDNA, one strand shown
Summary of the method: as §1

[8] = molecular target: SPIB (Homo sapiens, UniProt Q01892 1-262); settings: protein: recombinant; tags: N-terminal GST; dsDNA, one strand shown
Chain of SPIB (Q01892 whole entry): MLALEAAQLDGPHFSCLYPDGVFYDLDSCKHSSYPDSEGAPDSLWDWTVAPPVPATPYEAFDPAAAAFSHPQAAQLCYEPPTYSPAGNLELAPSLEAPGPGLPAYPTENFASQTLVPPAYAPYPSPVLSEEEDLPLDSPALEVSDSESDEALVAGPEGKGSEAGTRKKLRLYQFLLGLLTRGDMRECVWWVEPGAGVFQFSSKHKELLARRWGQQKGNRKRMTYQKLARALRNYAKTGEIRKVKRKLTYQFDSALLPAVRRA
Summary of the method: as §1

[9] = molecular target: T6, ELK3 (Homo sapiens, UniProt P41970 1-407); settings: protein: recombinant; tags: N-terminal GST; dsDNA, one strand shown
T6 sequence: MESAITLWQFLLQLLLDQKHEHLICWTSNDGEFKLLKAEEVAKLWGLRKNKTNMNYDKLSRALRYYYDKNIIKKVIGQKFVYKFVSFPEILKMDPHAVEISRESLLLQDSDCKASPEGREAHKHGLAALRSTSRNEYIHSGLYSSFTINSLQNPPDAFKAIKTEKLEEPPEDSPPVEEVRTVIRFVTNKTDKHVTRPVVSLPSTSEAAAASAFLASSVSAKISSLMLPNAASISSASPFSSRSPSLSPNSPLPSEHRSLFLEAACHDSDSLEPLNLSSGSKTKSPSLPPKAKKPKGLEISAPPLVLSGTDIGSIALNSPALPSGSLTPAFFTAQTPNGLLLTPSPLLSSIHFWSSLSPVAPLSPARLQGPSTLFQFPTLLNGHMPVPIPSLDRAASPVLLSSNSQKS
Summary of the method: as §1

[10] = molecular target: T7, FEV (Homo sapiens, UniProt Q99581 1-238); settings: protein: recombinant; tags: N-terminal GST; dsDNA, one strand shown
T7 sequence: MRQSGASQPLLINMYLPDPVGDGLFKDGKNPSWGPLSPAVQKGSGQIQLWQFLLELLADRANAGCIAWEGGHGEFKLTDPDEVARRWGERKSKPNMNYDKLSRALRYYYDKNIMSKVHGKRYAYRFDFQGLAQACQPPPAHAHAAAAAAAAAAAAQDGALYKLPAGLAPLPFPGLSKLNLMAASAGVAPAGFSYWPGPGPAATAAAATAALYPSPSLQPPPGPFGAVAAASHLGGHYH
Summary of the method: as §1

[11] = molecular target: ETV5 (Homo sapiens, UniProt P41161 1-510); settings: protein: recombinant; tags: N-terminal GST; dsDNA, one strand shown
Chain of ETV5 (P41161 whole entry): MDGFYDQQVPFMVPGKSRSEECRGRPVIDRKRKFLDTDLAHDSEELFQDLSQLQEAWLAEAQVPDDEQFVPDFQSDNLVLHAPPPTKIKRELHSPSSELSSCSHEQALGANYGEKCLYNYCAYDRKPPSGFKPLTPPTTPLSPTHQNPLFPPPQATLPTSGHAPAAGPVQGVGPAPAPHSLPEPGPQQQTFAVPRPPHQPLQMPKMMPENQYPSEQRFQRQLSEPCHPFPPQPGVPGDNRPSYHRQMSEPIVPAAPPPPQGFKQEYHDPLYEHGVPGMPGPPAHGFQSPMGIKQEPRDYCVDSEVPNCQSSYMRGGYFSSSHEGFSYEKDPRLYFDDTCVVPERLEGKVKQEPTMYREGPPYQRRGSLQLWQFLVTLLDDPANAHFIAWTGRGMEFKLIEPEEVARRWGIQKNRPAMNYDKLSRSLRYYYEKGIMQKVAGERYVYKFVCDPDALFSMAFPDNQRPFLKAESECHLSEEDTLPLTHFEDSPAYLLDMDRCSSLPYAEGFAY
Summary of the method: as §1

[12] = molecular target: HSF1 (Homo sapiens, UniProt Q00613 1-529); settings: protein: recombinant; tags: N-terminal GST; chain copies: 3; dsDNA, one strand shown
Chain of HSF1 (Q00613 whole entry): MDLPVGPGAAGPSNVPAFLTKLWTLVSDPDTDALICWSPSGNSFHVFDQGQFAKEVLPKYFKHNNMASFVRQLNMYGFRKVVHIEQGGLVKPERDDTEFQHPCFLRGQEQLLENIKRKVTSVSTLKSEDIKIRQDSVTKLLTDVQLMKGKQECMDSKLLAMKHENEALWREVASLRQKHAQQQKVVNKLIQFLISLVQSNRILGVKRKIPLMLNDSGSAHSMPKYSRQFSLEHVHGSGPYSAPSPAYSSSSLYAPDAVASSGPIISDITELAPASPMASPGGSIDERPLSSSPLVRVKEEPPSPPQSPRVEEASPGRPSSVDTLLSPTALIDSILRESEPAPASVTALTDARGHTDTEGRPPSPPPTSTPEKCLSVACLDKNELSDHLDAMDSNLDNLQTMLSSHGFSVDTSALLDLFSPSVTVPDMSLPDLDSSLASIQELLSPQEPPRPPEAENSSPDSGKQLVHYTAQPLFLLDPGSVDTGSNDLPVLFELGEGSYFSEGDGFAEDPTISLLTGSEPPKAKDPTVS
Summary of the method: as §1

[13] = molecular target: ELF4 (Homo sapiens, UniProt Q99607 1-663); settings: protein: recombinant; tags: N-terminal GST; dsDNA, one strand shown
Chain of ELF4 (Q99607 whole entry): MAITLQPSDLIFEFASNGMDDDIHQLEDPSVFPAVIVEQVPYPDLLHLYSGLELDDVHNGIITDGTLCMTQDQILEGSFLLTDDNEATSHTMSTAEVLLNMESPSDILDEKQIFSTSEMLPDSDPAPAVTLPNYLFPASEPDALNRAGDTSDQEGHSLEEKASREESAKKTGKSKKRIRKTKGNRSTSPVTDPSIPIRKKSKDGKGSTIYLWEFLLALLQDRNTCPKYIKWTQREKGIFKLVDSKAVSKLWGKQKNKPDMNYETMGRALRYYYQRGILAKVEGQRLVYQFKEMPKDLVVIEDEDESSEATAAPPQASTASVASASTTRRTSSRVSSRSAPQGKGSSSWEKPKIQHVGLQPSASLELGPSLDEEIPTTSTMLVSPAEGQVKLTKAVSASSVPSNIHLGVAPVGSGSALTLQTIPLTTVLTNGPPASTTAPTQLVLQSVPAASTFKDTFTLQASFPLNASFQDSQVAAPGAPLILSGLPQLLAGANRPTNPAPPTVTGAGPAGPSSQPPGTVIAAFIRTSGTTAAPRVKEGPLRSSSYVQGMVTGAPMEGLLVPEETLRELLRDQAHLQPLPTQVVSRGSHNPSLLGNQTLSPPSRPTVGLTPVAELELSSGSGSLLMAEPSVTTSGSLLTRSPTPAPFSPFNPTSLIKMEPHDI
Summary of the method: as §1

[14] = molecular target: T8, ELK4 (Homo sapiens, UniProt P28324-2 1-405); settings: protein: recombinant; tags: N-terminal GST; dsDNA, one strand shown
T8 sequence: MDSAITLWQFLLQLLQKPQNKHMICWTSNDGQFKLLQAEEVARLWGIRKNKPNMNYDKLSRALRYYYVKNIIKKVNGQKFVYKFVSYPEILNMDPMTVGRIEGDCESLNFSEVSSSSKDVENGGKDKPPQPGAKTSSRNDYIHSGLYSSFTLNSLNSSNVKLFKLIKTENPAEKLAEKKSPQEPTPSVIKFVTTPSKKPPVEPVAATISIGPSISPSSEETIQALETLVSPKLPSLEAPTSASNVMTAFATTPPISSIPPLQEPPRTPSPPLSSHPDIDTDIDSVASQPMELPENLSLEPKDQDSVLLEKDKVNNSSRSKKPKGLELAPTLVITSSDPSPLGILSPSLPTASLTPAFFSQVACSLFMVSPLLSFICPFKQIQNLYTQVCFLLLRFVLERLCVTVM
Summary of the method: as §1

[15] = molecular target: T9, ETV2 (Homo sapiens, UniProt O00321 1-342); settings: protein: recombinant; tags: N-terminal GST; dsDNA, one strand shown
T9 sequence: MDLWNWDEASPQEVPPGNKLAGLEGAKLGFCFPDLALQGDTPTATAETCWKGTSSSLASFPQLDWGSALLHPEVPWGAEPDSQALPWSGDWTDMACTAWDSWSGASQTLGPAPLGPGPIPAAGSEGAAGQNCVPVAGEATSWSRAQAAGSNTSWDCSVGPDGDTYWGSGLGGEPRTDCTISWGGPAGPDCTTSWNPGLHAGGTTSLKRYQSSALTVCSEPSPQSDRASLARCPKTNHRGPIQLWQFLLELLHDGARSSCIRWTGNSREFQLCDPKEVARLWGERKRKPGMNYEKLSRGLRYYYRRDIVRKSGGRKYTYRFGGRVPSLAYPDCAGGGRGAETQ
Summary of the method: as §1

[16] = molecular target: T10, ELF3 (Homo sapiens, UniProt P78545 1-371); settings: protein: recombinant; tags: N-terminal GST; dsDNA, one strand shown
T10 sequence: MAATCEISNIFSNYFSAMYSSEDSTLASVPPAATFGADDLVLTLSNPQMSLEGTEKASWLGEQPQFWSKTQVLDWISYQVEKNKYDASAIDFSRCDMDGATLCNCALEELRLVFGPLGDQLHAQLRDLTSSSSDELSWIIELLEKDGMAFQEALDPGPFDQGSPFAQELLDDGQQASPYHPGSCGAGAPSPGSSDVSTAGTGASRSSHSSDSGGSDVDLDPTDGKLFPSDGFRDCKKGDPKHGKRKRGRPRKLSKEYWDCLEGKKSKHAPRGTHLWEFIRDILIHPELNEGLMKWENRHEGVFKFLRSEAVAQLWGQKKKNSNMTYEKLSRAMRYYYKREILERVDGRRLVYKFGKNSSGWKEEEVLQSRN
Summary of the method: as §1

[17] = molecular target: ETV1 (Homo sapiens, UniProt P50549 1-477); settings: protein: recombinant; tags: N-terminal GST; dsDNA, one strand shown
Chain of ETV1 (P50549 whole entry): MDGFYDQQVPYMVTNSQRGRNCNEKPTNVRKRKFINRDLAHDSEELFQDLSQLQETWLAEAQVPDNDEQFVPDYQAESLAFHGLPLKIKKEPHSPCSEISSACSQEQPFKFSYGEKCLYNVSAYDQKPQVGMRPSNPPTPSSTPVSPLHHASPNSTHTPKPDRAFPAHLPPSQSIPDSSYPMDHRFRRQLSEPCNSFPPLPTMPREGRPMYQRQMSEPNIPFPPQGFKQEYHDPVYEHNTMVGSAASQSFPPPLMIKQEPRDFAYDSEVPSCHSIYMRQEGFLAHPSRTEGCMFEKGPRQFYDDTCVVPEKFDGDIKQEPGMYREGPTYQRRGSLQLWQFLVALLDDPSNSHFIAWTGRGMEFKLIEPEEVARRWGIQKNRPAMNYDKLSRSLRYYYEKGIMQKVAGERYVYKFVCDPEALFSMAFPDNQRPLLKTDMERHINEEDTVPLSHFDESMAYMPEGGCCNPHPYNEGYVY
Summary of the method: as §1

Sequence: GCATTC
- binding signal [1]: 1.15 fold enrichment (6-mer frequency, TF over GST control)
- binding signal [2]: 1.16 fold enrichment (6-mer frequency, TF over GST control)
- binding signal [3]: 1.18 fold enrichment (6-mer frequency, TF over GST control)
- binding signal [4]: 1.12 fold enrichment (6-mer frequency, TF over GST control)
- binding signal [5]: 1.13 fold enrichment (6-mer frequency, TF over GST control)
- binding signal [6]: 1.07 fold enrichment (6-mer frequency, TF over GST control)
- binding signal [7]: 1.15 fold enrichment (6-mer frequency, TF over GST control)
- binding signal [8]: 1.12 fold enrichment (6-mer frequency, TF over GST control)
- binding signal [9]: 1.03 fold enrichment (6-mer frequency, TF over GST control)
- binding signal [10]: 1.08 fold enrichment (6-mer frequency, TF over GST control)
- binding signal [11]: 1.1 fold enrichment (6-mer frequency, TF over GST control)
- binding signal [12]: 1.17 fold enrichment (6-mer frequency, TF over GST control)
- binding signal [13]: 1.1 fold enrichment (6-mer frequency, TF over GST control)
- binding signal [14]: 1.05 fold enrichment (6-mer frequency, TF over GST control)
- binding signal [15]: 1.09 fold enrichment (6-mer frequency, TF over GST control)
- binding signal [16]: 1.11 fold enrichment (6-mer frequency, TF over GST control)
- binding signal [17]: 1.24 fold enrichment (6-mer frequency, TF over GST control)
